Reference: PubChem BioAssay (NCATS)
Records with an inconclusive call do not appear. Calls of active or inactive are those of the source. Unless noted, the call rests on the fitted dose curve; in most records, active means well fitted curve in the direction sought with a large enough effect; inconclusive means small, poorly fitted or top-dose-only effect, or another doubt; inactive means no such curve, though single readings can be large; an effect the other way counts as inactive or inconclusive.

Key:
[1] = AP1 Signaling Pathway (AID 357; active means well fitted curve in either direction with a large enough effect, not every such curve was filed as active; further: on the % scale 0 is the no-effect control and ±100 the full control effect)
Outline: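 ME-180 cells with beta-lactamase reporter under AP-1 response element, stimulated with EC50 EGF; compounds tested in titration series, 5 h at 37 °C. CCF4 substrate added 2.5 h at room temperature; 460/530 nm emission ratio gave %activity and AC50.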

[2] = target: Cytochrome P450 1A2 (Homo sapiens) (UniProt P05177); test: p450-cyp1a2 (AID 410; calls by dose curve;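 further: -100% = full effect of reference inhibitor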)
Outline: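 Human CYP1A2 (20nM) demethylated Luciferin-ME at its Km (100uM) in 100mM KPO4. After 10 min compound preincubation, NADPH regeneration ran the reaction 60 min at room temperature. Luciferin was read by luminescence, normalized to 57 uM furafylline.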

[3] = NFAT Signaling Pathway (AID 444; active means well fitted curve in either direction with a large enough effect, not every such curve was filed as active;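 further: carbachol stimulus at about its EC50 of 1 µM final; on the % scale 0 is the no-effect control and ±100 the full control effect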); settings: Jurkat NFAT-bla M1, carbachol, beta-lactamase ratio, 5 h; at 38 µM (top of the series)
Outline: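 Jurkat cells carrying an NFAT-driven β-lactamase reporter and co-transfected muscarinic M1 receptor were treated with compound plus carbachol (1 uM final, an EC50 level) for 5 h at 37 °C. CCF4 loading followed for 1 h at RT; 460/530 nm ratio gave %activity.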

[4] = target: Glucocorticoid receptor (Homo sapiens) (UniProt P04150); test: GR-GFP Redistribution (AID 450;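 active means compounds whose dose series gives a full or clear partial fitted curve of increased nuclear translocation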; further: potency means the concentration at half of the fitted maximal effect); settings: U2OS GR-GFP nuclear translocation, laser cytometry, 2 h
[5] = target: Glucocorticoid receptor (Homo sapiens) (UniProt P04150); test: GR-EFC Redistribution (AID 451; calls by dose curve; further: potency means the concentration at half of the fitted maximal effect); settings: CHO-K1 GR-EFC translocation, beta-gal luminescence, 2 h
Outline: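 CHO-K1 cells stably expressing nuclear-localized β-gal enzyme acceptor and GR fused C-terminally to the enzyme donor fragment; ligand-driven nuclear translocation restores β-gal by complementation. Compounds titrated up to 46 uM final, 2 h at 37 °C; luminescence read.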

[6] = target: Mitogen-activated protein kinase 10 (Mus musculus) (UniProt Q61831); test: JNK3 AlphaScreen Assay (AID 530; active means well fitted curve in either direction with a large enough effect, not every such curve was filed as active;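 further: kinase came from lysate of stimulated human HepG2 cells; signal reports phosphorylation of biotinylated GST-cJun 1-79 at Ser73 with 10 µM ATP; on the % scale 0 is the no-effect control and ±100 the full control effect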)
Outline: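 JNK3 came from HepG2 lysates pre-activated with IL-1beta and TNF-alpha and phosphorylated biotinylated GST-cJun (1-79) at 10 uM ATP, pH 7.6, room temperature. Compounds were titrated. AlphaScreen signal used anti-phospho-cJun (Ser73) antibody.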

[7] = target: 3',5'-cyclic-AMP phosphodiesterase 4B (Homo sapiens) (UniProt Q07343); test: qHTS Assay for Inhibitors of PDE-IV (AID 607; active means well fitted activation curve with a large enough effect in the main read-out, with a control signal flat, not every such curve was filed as active; further: % of control where 0% means no effect)
Outline: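 ACTOne HEK293 cells carry a modified cAMP-gated CNG channel and express endogenous PDE4; plated 1000 cells/well, compounds up to 22.9 uM final. Membrane-potential dye fluorescence (ex 535/em 590) was read; parental cells received 10 uM forskolin + 100 uM RO 20-1724.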

[8] = target: Guanine nucleotide-binding protein G(i) subunit alpha-1 (Homo sapiens) (UniProt P63096); test: qHTS Assay for Inhibitors of RGS12 GoLoco Motif Activity (Green Fluorophore) (AID 879);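 further: 0% = labeled peptide with Gαi1 and full inhibition = labeled peptide alone without protein; negative values mean loss of peptide binding seen as reduced polarization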
Outline: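 Fluorescence polarization assay: 50 nM Gαi1 with 10 nM FITC-labeled RGS12 GoLoco peptide in 10 mM Tris pH 7.5, 150 mM NaCl, 0.1 mM GDP, 0.05% NP40, 10 min at room temperature with compound.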

[9] = target: Muscarinic acetylcholine receptor M1 (Rattus norvegicus) (UniProt P08482); test: qHTS Assay for Antagonists of Acetylcholine Muscarinic M1 Receptor: Measurement of IP-One Response (AID 944); further: nearly all actives have a fitted effect of over 75% in size
Outline: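 CHO cells expressing rat M1 receptor, recovered overnight, were pre-incubated 10 min with compound, then stimulated 30 min with carbachol at EC80 (200 nM) in LiCl-containing buffer, pH 7.4. IP1 accumulation was read by HTRF (620/665 nm).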

[10] = target: Pyruvate kinase (Leishmania mexicana) (UniProt Q27686); test: qHTS Validation Assay for Inhibitors of Leishmania Mexicana Pyruvate Kinase (AID 945);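 further: 0% = DMSO only neutral control wells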
Outline: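 qHTS eight-point titrations against 0.2 nM LmPYK (E451W) in imidazole buffer pH 7.2 with 0.5 mM PEP, 0.1 mM ADP; 1 h, room temperature. Readout: PKLight luminescence, normalized to neutral DMSO wells.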

[11] = target: Pyruvate kinase PKM (Homo sapiens) (UniProt P14618); test: qHTS Assay for Activators of Human Muscle Pyruvate Kinase (AID 954; active means well fitted curve in the direction sought with a large enough effect, not every such curve was filed as active;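 further: 0% = uninhibited enzyme and -100% = no enzyme or full thiadiazolimine inhibition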)
Outline: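 Luminescence from a luciferase ATP-detection/stop reagent reported PKM2 activity. Reactions contained 0.1 nM purified human enzyme, 0.5 mM PEP, 0.1 mM ADP and 7 mM MgCl2 at pH 7.2, run 1 h at RT.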

[12] = target: Alpha-galactosidase (Coffea arabica) (UniProt Q42656); test: Counterscreen for Glucocerebrosidase Inhibitors: qHTS Assay for Coffee Bean alpha-Galactosidase at pH 4.5 (AID 957);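 further: plate controls were enzyme alone for no effect and no enzyme for full effect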
Outline: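 Green coffee bean enzyme (2 nM final) was incubated with compounds (0.7 nM to 77 uM) and 4-methylumbelliferyl alpha-D-galactopyranoside (80 uM final) in 50 mM citric acid, 0.005% Tween-20, pH 4.5, 20 min at room temperature; AC50 from Hill fits.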

[13] = target: Alpha-galactosidase A (Homo sapiens) (UniProt P06280); test: Counterscreen for Glucocerebrosidase Inhibitors: qHTS Assay for Human alpha-Galactosidase at pH 4.5 (AID 992); further: 0% is about no effect
Outline: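 Enzyme at 2 nM final was combined with compound (0.7 nM to 77 uM) and 80 uM 4-methylumbelliferyl alpha-D-galactopyranoside in 50 mM citric acid, 0.005% Tween-20, pH 4.5. After 20 min at room temperature, fluorescence was read (Ex 365/Em 440 nm); AC50 came from Hill fits.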

[14] = target: alpha-glucosidase (Oryza sativa, rice) (UniProt Q653V4); test: Counterscreen for Glucocerebrosidase Inhibitors: qHTS Assay for Rice alpha-Glucosidase at pH 5.0 (AID 997);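 further: 0% = full activity with enzyme and -100% = basal without enzyme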
Outline: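 Rice alpha-glucosidase (4 nM final) with 400 uM 4-methylumbelliferyl-alpha-D-glucopyranoside in citrate buffer pH 5.0, 20 min at room temperature, stopped at pH 10; fluorescence 365/440 nm, compounds 0.7 nM–77 uM, AC50 from Hill fits.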

[15] = target: Alpha-galactosidase (Coffea arabica) (UniProt Q42656); test: Counterscreen for Glucocerebrosidase Inhibitors: qHTS Assay for Coffee Bean alpha-Galactosidase at pH 5.9 (AID 998);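 further: plate controls were uninhibited enzyme for no effect and no-enzyme basal signal for full effect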
Outline: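 Green coffee bean enzyme (2 nM final) was incubated with compounds (0.7 nM–77 uM) and 4-methylumbelliferyl alpha-D-galactopyranoside (80 uM) in citrate buffer pH 5.9, 20 min at room temperature. High-pH stop; fluorescence 365/440 nm; AC50 from Hill fits.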

[16] = Validation of Assay for Modulators of Lamin A Splicing (AID 1459; active means well fitted curve in the direction sought with a large enough effect in the signal ratio; the % refers to the signal ratio;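 further: cells exposed to compound for two days before reading; 0% is about no effect; ratio rise marks activators and ratio drop marks inhibitors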)
Outline: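 S3 HeLa stably expressing lamin A-EGFP splicing minigene and DsRed2, 600 cells/well in Opti-MEM with 2% FBS, treated 48 h at 37C; laser-scanning cytometry gives GFP/RFP total intensity ratio; ancitabine positive control, 0.5% DMSO vehicle.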

[17] = target: DNA repair nuclease/redox regulator APEX1 (Homo sapiens) (UniProt P27695); test: qHTS Validation Assay for Inhibitors of the Human Apurinic/apyrimidinic Endonuclease 1 (APE1) (AID 1705;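 further: TAMRA fluorescence gain over two minutes as APE1 cuts a quenched THF abasic duplex; on the % scale 0 is the no-effect control and ±100 the full control effect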)
Outline: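 Fluorogenic double-stranded THF abasic-site substrate (5'-TAMRA/3'-BHQ-2), 50 nM final. Enzyme preincubated with compound 15 min at room temperature, then substrate added. Kinetic fluorescence (ex 525/em 598 nm) read three times at 60 s intervals; activity taken as third-minus-first read difference.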

[18] = Counterscreen for APE1 Inhibitors: Fluorescent Dye Displacement Validation Assay (AID 1707);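 further: plate controls were ThO with dsDNA and no compound for no effect and ThO without dsDNA for full effect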
Outline: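 Thiazole Orange displacement from dsDNA: 250 nM ThO with 50 nM TAMRA-labelled abasic-site (tetrahydrofuran) duplex in 50 mM Tris-HCl pH7.5, 50mM NaCl, 2 mM MgCl2, 0.01% Tween-20. Loss of endpoint fluorescence (ex 480 nm, em 540 nm) flags DNA binders.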

[19] = qHTS for differential inhibitors of proliferation of Plasmodium falciparum line 7G8 (AID 1815);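 further: parasite growth measured after three days of incubation; plate controls were vehicle wells for no effect and reference inhibitor wells for full effect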
[20] = qHTS for differential inhibitors of proliferation of Plasmodium falciparum line GB4 (AID 1816); settings: Potency: Plasmodium falciparum GB4 proliferation inhibition;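 further: parasite growth measured after 72 h incubation; 0% = vehicle DMSO and -100% = reference inhibitor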

Chain of Glucocorticoid receptor (Homo sapiens) (P04150 whole entry, looked up, the tested form may be a part): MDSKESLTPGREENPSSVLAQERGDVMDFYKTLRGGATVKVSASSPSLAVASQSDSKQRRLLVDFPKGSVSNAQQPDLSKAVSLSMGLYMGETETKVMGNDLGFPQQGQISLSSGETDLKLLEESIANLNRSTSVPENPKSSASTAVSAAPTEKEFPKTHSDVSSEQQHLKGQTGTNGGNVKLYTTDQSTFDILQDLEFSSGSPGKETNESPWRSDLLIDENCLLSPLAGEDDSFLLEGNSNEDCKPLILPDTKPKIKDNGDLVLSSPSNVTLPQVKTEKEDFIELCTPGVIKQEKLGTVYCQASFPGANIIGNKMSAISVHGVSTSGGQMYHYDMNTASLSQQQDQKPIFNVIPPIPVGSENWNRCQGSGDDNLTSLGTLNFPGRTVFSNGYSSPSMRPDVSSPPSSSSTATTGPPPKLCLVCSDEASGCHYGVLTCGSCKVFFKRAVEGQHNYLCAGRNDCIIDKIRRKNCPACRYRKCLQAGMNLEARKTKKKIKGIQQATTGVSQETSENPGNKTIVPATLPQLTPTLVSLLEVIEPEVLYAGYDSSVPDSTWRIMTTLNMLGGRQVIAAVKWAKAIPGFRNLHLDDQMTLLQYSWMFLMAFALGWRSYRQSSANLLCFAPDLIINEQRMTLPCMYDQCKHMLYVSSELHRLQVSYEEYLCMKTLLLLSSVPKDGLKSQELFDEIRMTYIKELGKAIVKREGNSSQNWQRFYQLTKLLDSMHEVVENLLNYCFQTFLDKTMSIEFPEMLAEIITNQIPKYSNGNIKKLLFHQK
Chain of Alpha-galactosidase (Coffea arabica) (Q42656 whole entry, looked up): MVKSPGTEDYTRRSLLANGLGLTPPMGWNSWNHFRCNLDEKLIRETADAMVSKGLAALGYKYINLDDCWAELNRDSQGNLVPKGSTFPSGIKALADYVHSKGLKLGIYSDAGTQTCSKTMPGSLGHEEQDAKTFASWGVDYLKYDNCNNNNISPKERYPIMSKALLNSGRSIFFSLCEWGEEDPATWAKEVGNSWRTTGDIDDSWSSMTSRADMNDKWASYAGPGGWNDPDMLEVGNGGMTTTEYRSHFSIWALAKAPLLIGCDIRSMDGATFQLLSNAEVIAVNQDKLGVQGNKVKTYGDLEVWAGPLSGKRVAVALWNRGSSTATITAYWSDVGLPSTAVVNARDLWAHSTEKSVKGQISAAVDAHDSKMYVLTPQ
Chain of 3',5'-cyclic-AMP phosphodiesterase 4B (Homo sapiens) (Q07343 whole entry, looked up): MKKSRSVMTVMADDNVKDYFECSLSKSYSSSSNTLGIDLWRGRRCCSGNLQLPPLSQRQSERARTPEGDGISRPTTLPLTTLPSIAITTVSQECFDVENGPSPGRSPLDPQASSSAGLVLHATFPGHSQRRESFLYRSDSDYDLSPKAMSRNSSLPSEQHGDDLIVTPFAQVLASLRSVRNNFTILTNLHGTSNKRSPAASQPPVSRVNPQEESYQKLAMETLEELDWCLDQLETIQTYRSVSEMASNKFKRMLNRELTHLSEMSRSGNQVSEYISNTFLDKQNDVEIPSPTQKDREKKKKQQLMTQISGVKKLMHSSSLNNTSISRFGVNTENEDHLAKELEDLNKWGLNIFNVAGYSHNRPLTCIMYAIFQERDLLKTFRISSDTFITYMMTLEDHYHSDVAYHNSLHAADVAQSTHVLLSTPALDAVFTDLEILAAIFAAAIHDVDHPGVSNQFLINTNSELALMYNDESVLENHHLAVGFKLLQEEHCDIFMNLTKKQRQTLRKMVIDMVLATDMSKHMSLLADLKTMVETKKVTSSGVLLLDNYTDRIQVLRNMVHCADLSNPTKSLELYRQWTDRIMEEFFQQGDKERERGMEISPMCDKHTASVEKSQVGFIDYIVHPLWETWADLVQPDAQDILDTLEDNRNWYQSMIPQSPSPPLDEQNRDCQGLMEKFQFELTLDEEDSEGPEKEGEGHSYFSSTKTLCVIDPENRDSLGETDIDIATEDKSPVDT
Chain of Pyruvate kinase (Leishmania mexicana) (Q27686 2-499 E452W): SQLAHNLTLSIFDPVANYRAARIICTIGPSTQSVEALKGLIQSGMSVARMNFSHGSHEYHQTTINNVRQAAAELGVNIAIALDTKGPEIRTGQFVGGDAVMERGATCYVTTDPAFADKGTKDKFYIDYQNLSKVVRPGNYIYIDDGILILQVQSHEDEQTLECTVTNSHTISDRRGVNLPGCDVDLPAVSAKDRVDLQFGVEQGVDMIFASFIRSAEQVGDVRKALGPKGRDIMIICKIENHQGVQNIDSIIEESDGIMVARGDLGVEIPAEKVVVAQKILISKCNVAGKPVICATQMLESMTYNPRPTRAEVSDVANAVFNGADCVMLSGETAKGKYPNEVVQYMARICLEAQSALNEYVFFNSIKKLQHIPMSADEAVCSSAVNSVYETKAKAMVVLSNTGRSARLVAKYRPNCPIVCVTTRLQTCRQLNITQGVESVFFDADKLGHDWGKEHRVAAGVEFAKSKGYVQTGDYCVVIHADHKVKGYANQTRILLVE
Chain of Alpha-galactosidase A (Homo sapiens) (P06280 whole entry, looked up): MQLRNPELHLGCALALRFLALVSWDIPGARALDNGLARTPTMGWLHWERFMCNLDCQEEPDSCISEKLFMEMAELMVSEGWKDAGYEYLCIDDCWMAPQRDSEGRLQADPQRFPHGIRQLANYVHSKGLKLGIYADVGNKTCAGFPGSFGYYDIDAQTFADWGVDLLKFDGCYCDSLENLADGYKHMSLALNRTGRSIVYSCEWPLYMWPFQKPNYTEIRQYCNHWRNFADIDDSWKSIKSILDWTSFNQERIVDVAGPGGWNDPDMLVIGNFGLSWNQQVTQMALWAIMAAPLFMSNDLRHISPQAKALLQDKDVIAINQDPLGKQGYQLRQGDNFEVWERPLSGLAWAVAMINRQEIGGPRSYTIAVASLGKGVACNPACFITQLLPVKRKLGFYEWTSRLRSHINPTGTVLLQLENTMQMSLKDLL
Chain of Guanine nucleotide-binding protein G(i) subunit alpha-1 (Homo sapiens) (P63096 whole entry, looked up): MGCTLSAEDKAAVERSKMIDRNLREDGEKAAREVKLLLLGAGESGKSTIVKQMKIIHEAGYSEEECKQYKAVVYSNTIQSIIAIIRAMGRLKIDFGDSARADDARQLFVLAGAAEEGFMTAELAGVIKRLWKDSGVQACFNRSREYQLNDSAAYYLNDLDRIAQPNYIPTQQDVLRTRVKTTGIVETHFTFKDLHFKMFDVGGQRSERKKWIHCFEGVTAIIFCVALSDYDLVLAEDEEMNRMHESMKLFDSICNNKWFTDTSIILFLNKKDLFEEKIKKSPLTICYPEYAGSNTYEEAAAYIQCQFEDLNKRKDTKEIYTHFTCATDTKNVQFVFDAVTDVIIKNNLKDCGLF
Chain of Pyruvate kinase PKM (Homo sapiens) (P14618 whole entry, looked up): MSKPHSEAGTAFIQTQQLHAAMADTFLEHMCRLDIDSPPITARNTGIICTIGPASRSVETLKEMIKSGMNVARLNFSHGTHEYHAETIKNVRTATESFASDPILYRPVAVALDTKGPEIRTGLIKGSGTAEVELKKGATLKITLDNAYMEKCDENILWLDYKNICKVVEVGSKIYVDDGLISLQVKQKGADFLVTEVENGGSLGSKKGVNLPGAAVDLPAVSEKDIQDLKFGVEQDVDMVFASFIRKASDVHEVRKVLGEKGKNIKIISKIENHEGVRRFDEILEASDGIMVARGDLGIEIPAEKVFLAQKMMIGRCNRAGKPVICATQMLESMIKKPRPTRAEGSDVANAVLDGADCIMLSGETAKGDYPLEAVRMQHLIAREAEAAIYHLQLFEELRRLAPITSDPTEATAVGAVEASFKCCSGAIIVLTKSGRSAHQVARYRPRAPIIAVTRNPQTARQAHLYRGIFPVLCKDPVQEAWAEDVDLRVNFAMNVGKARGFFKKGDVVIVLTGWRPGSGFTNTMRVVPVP
Chain of Muscarinic acetylcholine receptor M1 (Rattus norvegicus) (P08482 whole entry, looked up): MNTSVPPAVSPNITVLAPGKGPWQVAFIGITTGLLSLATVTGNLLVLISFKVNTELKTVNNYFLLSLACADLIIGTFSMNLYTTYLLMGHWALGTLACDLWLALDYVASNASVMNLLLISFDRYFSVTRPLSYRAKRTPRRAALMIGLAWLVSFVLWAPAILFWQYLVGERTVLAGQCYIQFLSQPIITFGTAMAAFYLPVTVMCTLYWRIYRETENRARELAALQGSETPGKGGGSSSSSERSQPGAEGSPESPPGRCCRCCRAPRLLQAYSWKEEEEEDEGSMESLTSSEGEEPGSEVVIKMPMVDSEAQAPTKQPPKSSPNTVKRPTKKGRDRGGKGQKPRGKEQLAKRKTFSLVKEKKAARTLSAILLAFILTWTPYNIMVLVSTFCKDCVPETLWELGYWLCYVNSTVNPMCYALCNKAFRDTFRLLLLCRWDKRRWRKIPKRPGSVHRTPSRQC
Chain of DNA repair nuclease/redox regulator APEX1 (Homo sapiens) (P27695 whole entry, looked up): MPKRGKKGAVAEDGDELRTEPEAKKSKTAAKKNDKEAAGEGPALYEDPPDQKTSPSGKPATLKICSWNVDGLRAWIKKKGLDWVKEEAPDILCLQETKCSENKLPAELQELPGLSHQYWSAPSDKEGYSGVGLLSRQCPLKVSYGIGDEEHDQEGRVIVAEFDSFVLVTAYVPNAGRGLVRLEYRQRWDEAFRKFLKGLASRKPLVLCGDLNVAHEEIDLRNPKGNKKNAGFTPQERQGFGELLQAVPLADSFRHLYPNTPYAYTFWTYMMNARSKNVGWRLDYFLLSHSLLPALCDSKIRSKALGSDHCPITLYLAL
Chain of Cytochrome P450 1A2 (Homo sapiens) (P05177 whole entry, looked up): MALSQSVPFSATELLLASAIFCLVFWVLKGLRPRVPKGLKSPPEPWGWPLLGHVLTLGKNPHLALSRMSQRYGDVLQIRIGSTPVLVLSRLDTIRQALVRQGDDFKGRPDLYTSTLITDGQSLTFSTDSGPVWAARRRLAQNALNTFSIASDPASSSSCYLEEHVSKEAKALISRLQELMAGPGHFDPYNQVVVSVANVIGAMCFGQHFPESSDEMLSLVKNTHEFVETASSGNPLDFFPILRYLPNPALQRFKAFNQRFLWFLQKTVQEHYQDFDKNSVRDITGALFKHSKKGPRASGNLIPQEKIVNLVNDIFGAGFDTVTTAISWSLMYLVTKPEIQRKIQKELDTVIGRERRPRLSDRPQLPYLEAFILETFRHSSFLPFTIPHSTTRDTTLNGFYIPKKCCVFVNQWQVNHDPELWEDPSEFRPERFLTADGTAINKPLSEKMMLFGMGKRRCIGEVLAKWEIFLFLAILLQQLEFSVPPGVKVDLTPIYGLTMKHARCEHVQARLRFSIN

COc1cc(CCN)ccc1O
inactive: outcome [1] | Potency [2] | activity change, negative = inhibition [3] 5.48% | Potency [4] > 46 µM | Potency [5] > 46 µM | outcome [6] | Potency [7] | outcome [8] | Potency [9] | outcome [10] | outcome [11] | outcome [12] | outcome [13] | outcome [14] | outcome [15] | outcome [16] | Potency [17] | Potency [18] | Potency [19] | Potency [20]
